Bioassay records (PubChem)
D1 PAM: Potentiators of Human D1 Dopamine Receptor: qHTS; D(1A) dopamine receptor (Homo sapiens), P21728; HEK293 TREx D1 cells, calcium flux, dopamine EC20 potentiation; potentiation, % at 10 µM; 0.036% of 360,000 active; in the data active = potentiation above about 30%
Target sequence (P21728 whole entry, looked up): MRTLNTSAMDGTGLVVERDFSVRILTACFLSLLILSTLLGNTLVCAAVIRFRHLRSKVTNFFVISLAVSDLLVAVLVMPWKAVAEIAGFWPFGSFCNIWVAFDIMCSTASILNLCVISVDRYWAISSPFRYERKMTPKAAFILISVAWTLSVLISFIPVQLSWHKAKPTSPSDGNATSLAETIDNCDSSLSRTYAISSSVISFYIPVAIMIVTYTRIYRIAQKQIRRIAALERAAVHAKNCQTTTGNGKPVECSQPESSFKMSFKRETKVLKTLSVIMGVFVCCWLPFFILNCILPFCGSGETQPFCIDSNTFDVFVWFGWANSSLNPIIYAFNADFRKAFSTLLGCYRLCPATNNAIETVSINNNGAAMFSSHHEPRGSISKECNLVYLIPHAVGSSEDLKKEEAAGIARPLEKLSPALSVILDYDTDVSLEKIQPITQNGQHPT
TRHR ag: qHTS for Small Molecule Agonists and Allosteric Enhancers of Human TRH Receptor: Primary Screen for Agonists. activation, % at 2 µM. 0.18% of 360,000 active. Thyrotropin-releasing hormone receptor (Homo sapiens), P34981. TRHR cells, calcium flux fluo-8, FDSS agonist mode
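TRHR-expressing cells, plated overnight in medium with 10% serum, were loaded with fluo-8 calcium dye at room temperature. After a 10 s baseline, library compound was pin-added and calcium release was recorded kinetically (ex 480/em 530) as agonist response.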
D1 antag: Antagonist of Human D 1 Dopamine Receptor: qHTS. HEK293 TREx D1 cells, calcium flux, dopamine EC80; hits give low values. activity change, negative = inhibition, % at 10 µM. 3.2% of 360,000 active; in the data active = activity change below about -30%
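Kinetic fluorescence of a calcium dye serves as the read-out. D1-expressing Hek293 Trex cells, induced overnight at 30 C, are exposed to compound for 180 s before an EC80 dopamine addition, then read 180 s further.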
TRHR enhancer: qHTS for Small Molecule Agonists and Allosteric Enhancers of Human TRH Receptor: Primary Screen for Enhancers; AID 493056, 2011; TRHR cells, fluo-8 calcium fluorescence, EC20 TRH enhancement; enhancement, % at 2 µM; 0.66% of 360,000 active; Thyrotropin-releasing hormone receptor (Homo sapiens), P34981; in the data active = enhancement above about 30%
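TRHR-expressing cells loaded with fluo-8 calcium dye were read kinetically (ex 480/em 530) during compound addition, then stimulated with an EC20 of TRH (10 nM final). Enhancement of the Gq-mediated intracellular calcium response was scored.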
D1 agonist: Allosteric Agonists of the Human D1 Dopamine Receptor: qHTS | HEK293 T-REx D1 cells, calcium flux, agonist mode | activation, % at 2 µM | 1% of 360,000 active | AID 504660, 2011
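Inducible HEK293 T-REx D1 cells, force-coupled to calcium signalling, were plated at 4000 cells/well with tetracycline and held overnight at 30 C. After no-wash calcium dye loading, compound-evoked calcium rise over 180 s flagged agonists.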
Epigenetic reg: Quantitative High-Throughput Screen for Regulators of Epigenetic Control | murine LDR cells, GFP reporter derepression, 30 h | Potency, µM (doses to about 53.9 µM), usual class: activators | 0.2% of 280,000 active; active = well fitted activation curve with a large enough effect; inconclusive = small, poorly fitted or top-dose-only effect; note: nearly all actives have a fitted effect of over 60% in size
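Murine LDR cells bearing a silenced CMV-driven GFP reporter were exposed to compound for 30 h at 37 C. After PBS washes, GFP-positive cells (20-120 um objects) counted by laser-scanning microplate cytometry.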
Hits are given with their value; – = inactive; ? = inconclusive; · = no result shown; ! = not active in a repeat; [ ] = another dose, or the depositor's remark. Compounds with a hit are over-represented: about 4.6% of the library has one in this group of screens. Cut-off read from the data, not from the text of the source, unless noted: active = activation above about 30%; inactive = the rest.

SMILES	D1 PAM	TRHR ag	D1 antag	TRHR enhancer	D1 agonist	Epigenetic reg
CC(=O)O[C@H]1[C@H]2[C@@H](OC(=O)Cc3ccccc3)[C@@H](C)C[C@]2(OC(C)=O)C(=O)/C(C)=C/[C@@H]2[C@H](CC[C@@]13CO3)C2(C)C	·	·	·	·	·	–
COc1ccc(CCNCc2c(OC)ccc3ccccc23)cc1	–	–	–	–	73	·
CC(C)(C)c1ccc(O)c(N=Cc2c(O)ccc3ccccc23)c1	–	63	–	–	258	·
CN1CCN(c2nc(N)cc(=O)[nH]2)CC1	–	–	-58	–	–	–
Cc1cc(C)cc(C(=O)OC2CC3CCC(C2)N3C)c1 (stereo not given)	·	·	·	·	·	–
Cc1ccc(Cn2nc(C)c(C=O)c2Cl)cc1	–	–	-36	–	–	–
CC(C)Cc1nnc(NC(=O)CCC(=O)N2CCN(CCOC(c3ccccc3)c3ccccc3)CC2)s1	–	–	-32	–	–	–
CN(C)c1ccc(/C=C/[N+](=O)[O-])cc1	–	31	–	–	92	–
Cc1cc(OC(=O)N(C)C)nc2c1c(C)nn2C	–	–	–	40	–	–
CC1(C)CSC(=NCc2ccccc2)N1	36	77	-38	–	152	–
Cc1ccc(CNc2cc(C)nc3nc(-c4ccc(C)cc4)nn23)cc1	–	–	–	–	–	?
CN(CCc1ccc(Cl)c(Cl)c1)[C@H]1CCCC[C@H]1N1CCCC1	·	·	·	·	·	–
O=C(COc1ccc(Br)cc1)Nc1ccc(Cl)cc1C(=O)c1ccccc1	–	–	–	–	–	–
O=C(c1ccc(N2CC3CC(C2)c2cccc(=O)n2C3)c([N+](=O)[O-])c1)N1CCCC1 (stereo not given)	–	–	-35	–	–	–
c1cncc(C2CCCCN2Cc2ccc3c(c2)OCO3)c1 (stereo not given)	–	–	-38	–	–	–
O=C1C=CC(=O)C(Cl)=C1	·	·	·	·	·	–
CCCCN1C(=O)NC(=O)C2(Cc3c(nc4c(C)cccn4c3=O)N3CCc4ccccc4C32)C1=O (stereo not given)	–	–	–	–	38	–
Cc1cccc(CN2C(=O)CN=C(c3ccccc3)c3cc(Cl)ccc32)c1	–	–	–	–	–	–
C[n+]1c2cc(N)ccc2cc2ccc(N)cc21	·	·	·	·	·	0.79µM
CC[C@@H](CO)NC(=O)[C@@H]1C=C2c3cccc4c3c(cn4C)C[C@H]2N(C)C1	–	–	-77!	–	–	–
COC(=O)[C@H]1[C@H](c2ccccc2)C(=O)[C@@]2(O)c3ccccc3O[C@@]12c1ccccc1	·	·	·	·	·	–[10.1 µM]
COc1ccccc1Sc1ccccc1CC(C)N (stereo not given)	–	–	–	–	60	–
CCc1c(C)nc(N)nc1N1N=C1SCC(=O)OC	–	–	–	–	–	–
CC(=O)Oc1c2c(c(CC=C(C)C)c3c1C(=O)C1=CC4CC5C(C)(C)OC(C/C=C(\C)C(=O)O)(C4=O)[C@]15O3)OC(C)(CCC=C(C)C)C=C2 (stereo not given in full)	·	·	·	·	·	–
OCC1CCCN2CCCCC12 (stereo not given)	·	·	·	·	·	–
SMILES	D1 PAM	TRHR ag	D1 antag	TRHR enhancer	D1 agonist	Epigenetic reg
COCc1cc(OC(=O)N(C)C)nc2c1c(C)nn2C	–	–	–	–	–	–
O=C(c1ccc(N2CC3CC(C2)c2cccc(=O)n2C3)c([N+](=O)[O-])c1)N1CCCCC1 (stereo not given)	–	–	-53	–	–	–
CC(=O)OC[C@H](N)C(=O)c1ccccc1	·	·	·	·	·	–
CC(C)n1cnc2c(C(=O)N[C@H]3CN4CCC3CC4)cc(Cl)cc21	·	·	·	·	·	–
OC(c1cccc(Cl)c1)(c1cccc(Cl)c1)C1CN2CCC1CC2 (stereo not given)	–	–	-35	–	52	–
CC(=O)OCC(N)C(=O)c1ccccc1 (stereo not given)	·	·	·	·	·	–
COc1ccc(CC(=O)Nc2ccc3c(C(F)(F)F)cc(=O)oc3c2)cc1OC	–	–	–	–	–	–
CCN(CC)c1ccc(/C=N/c2sc3c(c2C#N)C2CCN3CC2)c(O)c1	–	52	–	–	247	2.8µM
Cc1nn(Cc2ccccc2)c(C)c1C=C1C(=O)NC(=S)NC1=O	–	–	–	–	–	–
COc1cc2c(cc1OC)[C@@]13CCN4CC5=CCOC6CC(=O)N2C1[C@H]6[C@@H]5C[C@@H]43 (stereo not given in full)	·	·	·	·	·	–
Clc1cccc(CN2CCCCC2c2cccnc2)c1 (stereo not given)	–	–	–	–	–	–
CCC(CO)NC(=O)C1C=C2c3cccc4[nH]cc(c34)CC2N(C)C1 (stereo not given)	–	–	-86	–	–	–
CCCCCCC(C)(C)c1cc(OC)c2c(c1)OC(C)(C)[C@@H]1CC=C(C)C[C@@H]21	·	·	·	·	·	–
Oc1ccc(C[C@H]2NCCc3cc(O)c(O)cc32)cc1O	–	–	-90	–	–	·
Cc1nonc1OCCNCCNc1ccc([N+](=O)[O-])c2cccnc12	–	–	-35	–	–	–
CC1CCCCN1C(=O)c1ccc(N2CC3CC(C2)c2cccc(=O)n2C3)c([N+](=O)[O-])c1 (stereo not given)	–	–	–	–	–	–
O=C(/C=C/c1c[nH]c2ccccc12)c1c(O)n(CCc2ccccc2)c(=O)[nH]c1=O	39	40	–	47	383	?
CCCCn1c(O)c(C(C)=NCCc2c[nH]c3ccccc23)c(=O)[nH]c1=O	–	–	–	–	–	–
COc1ccc(OCC(=O)N2CCN(CCc3ccccn3)CC2)cc1	–	–	–	–	–	–
CCN1C[C@@]2(OC(=O)c3ccccc3NC(C)=O)CCC(OC)[C@@]34C5CC6C(OC)C[C@@](O)(C(CC23)[C@@H]14)C5(O)C6OC (stereo not given in full)	·	·	·	·	·	–
COC(=O)CSC1=NN1c1cc(C)nc(N)n1	–	–	-33	–	–	–
CN(C(=O)Cc1ccc(Cl)c(Cl)c1)[C@H](CN1CCCC1)c1cccc(N=C=S)c1	·	·	·	·	·	–
NC1CCc2cc(O)c(O)cc2C1 (stereo not given)	–	–	-102	–	77	?
CCCCCCCCCCCCCC(=O)OC1C(C)[C@@]2(O)C(C=C(CO)C[C@]3(O)C(=O)C(C)=C[C@H]23)[C@@H]2C(C)(C)[C@]12OC(C)=O (stereo not given in full)	·	·	·	·	·	–
